{"source": "PubChem BioAssay (NCI)", "note": "About 83,000 compounds went through this panel and 20% of them were active in at least one assay; those are over-represented in the sample as a whole.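 Percent growth is the endpoint: 0 to 100 indicates growth inhibition (40 means 60% inhibition), 0 means no net growth, and negative values indicate cell death.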 Active and inactive are the calls of the source.", "data": [{"system": "T-47D breast", "assay": "NCI-60 one-dose screen, 48 h (100 = growth as untreated, 0 = no growth, -100 = all killed)", "conditions": "10 µM unless noted", "method": "Growth inhibition of the T-47D human tumor cell line is measured as a screen for anti-cancer activity. Cells are grown in 96 well plates and exposed to the test compound for 48 hours. Compounds are tested at a single concentration, which is 10^-5 M for most compounds. The reported endpoint is percent growth (GI% or GIPRCNT), where numbers from 0 - 100% represent growth inhibition, and numbers from -100% - 0 represent cell death. For example, a value of 40 represents 60% growth inhibition. A value of 0 means no net growth occurred over the course of the experiment. A value of -40 indicates 40% of cells at the beginning of the experiment died by the end of the experiment. A value of -100 means all cells are dead at the end of the experiment.\nNCI-60 Human Tumor Cell Lines Screen was performed using the standard one-dose NCI protocol, which is described in more detail at https://dtp.cancer.gov/discovery_development/nci-60/default.htm.\nCompounds with GIPRCNT values below 10 were considered active. Activity score was based on GIPRCNT using the following formula: […]\nScore is 0 for GIPRCNT values of 100 or above, 50 for GIPRCNT values of 0, and 100 for GIPRCNT values of -100.", "values": [{"smiles": "CN(C)c1nc(N)nc(Cn2c(-c3nonc3N)nc3ccccc32)n1", "growth": "89.7% (inactive)"}, {"smiles": "CCCc1nn(C)c2c(=O)[nH]c(-c3cc(S(=O)(=O)N4CCN(C)CC4)ccc3OCC)nc12", "growth": "98.4% (inactive)"}, {"smiles": "CN(CCOc1ccc(CC2SC(=O)NC2=O)cc1)c1ccccn1", "note": "(stereo not given)", "growth": "102% (inactive)"}, {"smiles": "O=[N+]([O-])c1ccc2c(c1)S(=O)c1cc([N+](=O)[O-])ccc1N2", "growth": "96.6% (inactive)"}, {"smiles": "Cc1c(C)c(N2C(=O)C=CC2=O)c(C)c(C)c1N1C(=O)C=CC1=O", "growth": "113% (inactive)"}, {"smiles": "O=C1/C(=N/O)CCc2ccccc21", "growth": "100% (inactive)"}, {"smiles": "O=C(Cc1ccccn1)C(F)(F)C(F)(F)C(F)(F)F", "growth": "102% (inactive)"}, {"smiles": "Cc1ccc2c(c1)C(=O)/C(=C/c1ncc([N+](=O)[O-])n1C)O2", "growth": "90.3% (inactive)"}, {"smiles": "COc1cc(C2CC(=O)Nc3c2cc(Br)c2ccccc32)cc(Br)c1OC", "note": "(stereo not given)", "growth": "4.99% (active)"}, {"smiles": "NC(N)=NN=c1c(=O)c2ccccc2c1=O", "growth": "116% (inactive)"}, {"smiles": "CCOc1cccc(C2CC(=O)Nc3cc4c(cc32)OCO4)c1", "note": "(stereo not given)", "growth": "66.9% (inactive)"}, {"smiles": "CCC(O)C(C)(C)C", "note": "(stereo not given)", "growth": "112% (inactive)"}, {"smiles": "Nc1ccc2c(c1)/C(=N/O)c1cc([N+](=O)[O-])ccc1-2", "growth": "93% (inactive)"}, {"smiles": "Cc1cc(C)n2nc(SCC(=O)Nc3sc4c(c3C(N)=O)CCC4)nc2n1", "growth": "109% (inactive)"}, {"smiles": "COc1cccc(CCC2C(=O)CCCC2=O)c1", "growth": "97.4% (inactive)"}, {"smiles": "CCC(C)CC(C)C(=O)c1c(O)ccn(OC)c1=O", "note": "(stereo not given)", "growth": "82.9% (inactive)"}, {"smiles": "COC(=O)[C@]12CC[C@@H](C)[C@H](C)[C@@H]1C1=CC[C@@H]3[C@@]4(C)C=C(O)C(=O)[C@@]5(C)COC(=C54)C[C@@]3(C)[C@]1(C)CC2", "growth": "-25.8% (active)"}, {"smiles": "COc1ccc2c(c1)C(=O)/C(=C/c1ccc([N+](=O)[O-])s1)O2", "growth": "-49.1% (active)"}, {"smiles": "COc1cc2c(c(OC)c1OC)CCc1cnoc1-2", "growth": "97.7% (inactive)"}, {"smiles": "COc1ccc2nc(-c3ccc(-n4cncc4-c4ccc(OC)c(N)c4)cc3)sc2c1", "growth": "102% (inactive)"}, {"smiles": "O=C(c1nn(-c2ccc(Cl)cc2)cc1O)n1nc(C(F)(F)F)cc1-c1ccccc1", "growth": "44.9% (inactive)"}, {"smiles": "Cc1nn(-c2ccc(Cl)cc2)c2nc3c(nc12)C(=O)c1ccccc1-3", "growth": "73.7% (inactive)"}, {"smiles": "CCCCCCCCCCSc1ncnc2nc[nH]c12", "growth": "47.9% (inactive)"}, {"smiles": "O=C1c2ccccc2-c2c1nc1ccccc1[n+]2[O-]", "growth": "107% (inactive)"}, {"smiles": "O=C(CSc1nnc(Nc2ccccc2)s1)NCCc1ccc(F)cc1", "growth": "94.8% (inactive)"}, {"smiles": "c1ccc(-n2nnnc2-c2cccc3ccccc23)cc1", "growth": "31.8% (inactive)"}, {"smiles": "NNC(=O)NO", "growth": "98.9% (inactive)"}, {"smiles": "Cc1nnc(Nc2ccc(NC(=O)Nc3ccc(Cl)cc3)cc2)c2ccccc12", "growth": "8.43% (active)"}, {"smiles": "OC(CCC(O)(c1ccccc1)c1ccccc1)(c1ccccc1)c1ccccc1", "growth": "94.1% (inactive)"}, {"smiles": "O=C(C=C=Nc1ccccc1)C(=O)N=C=Cc1ccccc1", "growth": "17.7% (inactive)"}, {"smiles": "O=C1/C(=C/c2ccc([N+](=O)[O-])o2)Oc2ccc(Br)cc21", "growth": "58% (inactive)"}, {"smiles": "COc1cc([C@@H]2c3cc4c(cc3C(O[C@@H]3O[C@@H]5CO[C@@H](c6cccs6)OC5[C@H](O)[C@H]3O)C3COC(=O)[C@@H]32)OCO4)cc(OC)c1O", "note": "(stereo not given in full)", "growth": "-0.0776% (active)"}, {"smiles": "COc1ccc(-c2nn(-c3cccc(Cl)c3)cc2C2CC(c3ccccc3)=NN2C(C)=O)cc1", "note": "(stereo not given)", "growth": "44.7% (inactive)"}, {"smiles": "COC(=O)[C@]1(C(C)C)N[C@H](c2cn(-c3ccccc3)nc2-c2ccccc2)[C@@H]2C(=O)N(c3ccc(Cl)cc3)C(=O)[C@@H]21", "growth": "93.6% (inactive)"}, {"smiles": "O=C(O)C(=O)O", "growth": "94.4% (inactive)"}, {"smiles": "CCOC(=O)C1=C(COCCN)NC(C)=C(C(=O)OC)C1c1ccccc1Cl", "note": "(stereo not given)", "growth": "51.7% (inactive)"}, {"smiles": "O=C(/C=C/c1ccc(Cl)cc1)c1ccccc1", "growth": "92.4% (inactive)"}, {"smiles": "COc1ncc(-c2ccc3nccc(C#CCN4CCN(S(C)(=O)=O)CC4)c3c2)cc1NS(=O)(=O)c1ccc(F)cc1F", "growth": "3.5% (active)"}, {"smiles": "O=C(Nc1ccc(C2=NCCCN2)cc1)Nc1ccc(C2=NCCCN2)cc1", "growth": "73.6% (inactive)"}, {"smiles": "S=c1[nH]nc2sc3ccccc3n12", "growth": "101% (inactive)"}]}]}
